The text below walks through data of ChEMBL document CHEMBL1201862, “PubChem BioAssay data set” (2004).

The campaign covered roughly 400,000 compounds. About 2,100 (0.53%) were called active. Inconclusive results (about 14%) are left out. How the calls were made is not given here. The entries come from a sample that favours actives as a whole.

The target of this experiment is Ataxin-2 (Homo sapiens) (UniProt Q99700). Briefly: qHTS for Inhibitors of ATXN expression. It is filed as functional.
Ataxin-2 (Homo sapiens), sequence (Q99700 whole entry): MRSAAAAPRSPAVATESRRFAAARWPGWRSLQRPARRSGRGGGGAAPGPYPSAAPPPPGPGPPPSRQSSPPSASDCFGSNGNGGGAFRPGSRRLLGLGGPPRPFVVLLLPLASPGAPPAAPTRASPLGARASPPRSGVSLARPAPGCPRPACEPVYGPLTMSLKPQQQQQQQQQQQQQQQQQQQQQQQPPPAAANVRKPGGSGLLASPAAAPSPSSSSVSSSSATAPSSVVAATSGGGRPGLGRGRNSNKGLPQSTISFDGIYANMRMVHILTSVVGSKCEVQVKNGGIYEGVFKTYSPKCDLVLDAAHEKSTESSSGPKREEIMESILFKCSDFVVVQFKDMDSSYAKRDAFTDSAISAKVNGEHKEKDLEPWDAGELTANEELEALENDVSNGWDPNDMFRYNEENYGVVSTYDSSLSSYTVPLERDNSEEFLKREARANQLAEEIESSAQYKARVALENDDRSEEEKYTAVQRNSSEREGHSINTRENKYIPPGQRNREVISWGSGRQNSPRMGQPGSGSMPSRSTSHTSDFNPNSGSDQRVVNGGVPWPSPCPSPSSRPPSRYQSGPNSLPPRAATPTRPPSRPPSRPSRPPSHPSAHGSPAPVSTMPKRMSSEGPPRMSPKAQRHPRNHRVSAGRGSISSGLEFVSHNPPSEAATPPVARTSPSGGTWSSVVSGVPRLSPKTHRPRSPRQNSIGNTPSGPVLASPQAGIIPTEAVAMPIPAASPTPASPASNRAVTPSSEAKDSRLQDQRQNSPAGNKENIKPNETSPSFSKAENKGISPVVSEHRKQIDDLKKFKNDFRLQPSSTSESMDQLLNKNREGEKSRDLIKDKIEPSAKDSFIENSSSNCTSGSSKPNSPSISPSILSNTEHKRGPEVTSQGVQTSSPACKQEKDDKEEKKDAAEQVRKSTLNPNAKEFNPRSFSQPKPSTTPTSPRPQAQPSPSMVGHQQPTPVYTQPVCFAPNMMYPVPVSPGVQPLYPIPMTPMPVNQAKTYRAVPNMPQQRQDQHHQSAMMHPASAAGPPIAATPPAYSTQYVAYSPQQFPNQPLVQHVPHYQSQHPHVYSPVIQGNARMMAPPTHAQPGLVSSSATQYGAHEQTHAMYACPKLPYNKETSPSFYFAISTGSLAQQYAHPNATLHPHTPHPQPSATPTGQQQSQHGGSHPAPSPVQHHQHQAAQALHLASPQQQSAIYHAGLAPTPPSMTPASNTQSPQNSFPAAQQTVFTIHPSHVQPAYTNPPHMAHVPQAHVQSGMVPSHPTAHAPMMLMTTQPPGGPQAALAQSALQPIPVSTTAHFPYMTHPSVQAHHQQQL
In the case of `CN(C)CCCN(C(=O)c1ccco1)c1nc2ccc(Cl)cc2s1`, the Potency is 39.8 µM (active).
The result for `CC1CCCN(C(=S)SCC(=O)c2cc(Br)cc(Br)c2O)C1` (centres undefined) reads “inactive”.
Turning to `C=C[S+]([O-])c1sc(Cl)c(N2CCOCC2)c1[N+](=O)[O-]` (centres undefined), the Potency was 15 µM (active).
For `COc1ccc(/N=c2\oc3ccc(OC)cc3cc2-c2nc3ccccc3[nH]2)cc1`, the Potency is 31.6 µM (active).
On to `Cc1ccnn1CC(=O)N/N=C/c1c[nH]nc1-c1ccccc1`, for which the Potency result is “inactive”.
Turning to `Cc1ccc(OCCSc2nc3ccccc3n2CC(=O)N2CCCCC2)c(C)c1`, the Potency is 35.5 µM (active).
In the case of `COc1ccc(C(=O)N2CCOC2CNC(=O)C(=O)NCc2ccc3c(c2)OCO3)cc1` (centres undefined), the Potency entry is “inactive”.
In the case of `COc1ccc(Cl)cc1C(=O)NNC(=O)c1[nH]nc2ccccc12`, the Potency entry was “inactive”.
For `O=C(NCc1ccccc1)c1cnc2ccccc2c1O`, the Potency entry is “inactive”.
As for `NC(Cc1ccc(Cl)cc1)c1csc(Nc2ccc(C(=O)c3ccccc3)cc2)n1` (centres undefined), the Potency was 39.8 µM (active).
On to `CC(C)c1cc(NCCOCCO)n2c(nc3ccccc32)c1C#N`, for which the Potency entry was “inactive”.
As to `COCCCNC(=O)c1c(N)n(-c2ccccc2)c2nc3ccccc3nc12`, the Potency entry was “inactive”.
Consider `O=C(Oc1c(CN2CCOCC2)cc(Cl)c2cccnc12)c1ccccc1F`, for which the Potency result was “inactive”.
Then `COc1ccccc1OCCCC(=O)NCc1ccco1`, with “inactive”; and `COc1ccc(C(=O)Nc2nc3n(n2)C(c2ccc(F)cc2)C=C(c2ccc(Cl)cc2)N3)cc1` (centres undefined), with “inactive”.
Take `Cc1ccc2[nH]c(CSc3nc(C)cc(C)c3C#N)nc2c1`: the Potency entry was “inactive”.
Regarding `Cc1ccc(-c2nc(CS(=O)(=O)CC(=O)NCc3ccc4c(c3)OCO4)c(C)o2)cc1`, the Potency entry is “inactive”.
Take `O=Cc1cn(-c2ccccc2)nc1-c1cc2cc(O)ccc2oc1=O`: the Potency entry was “inactive”.
With `OCCNc1nc(Nc2ccc(Br)cc2)nc2ccccc12`, the Potency entry is “inactive”.
As for `Cc1ccc(NC2=C(C(=O)Nc3c(C)cc(C)cc3C)C(=N)C(C(=O)Nc3ccc(OC(F)(F)F)cc3)S2)cc1` (centres undefined), the Potency is 18.9 µM (active).
Then `O=C(OCCOc1cccc(Cl)c1)c1ccc2ncsc2c1`, with “inactive”; and `O=C(N/N=C/c1sc(N2CCOCC2)nc1-c1ccccc1)c1cccc(S(=O)(=O)N2CCCC2)c1`, with “inactive”; and `COc1ccc(OC)c(NC(=O)COC(=O)c2ccc(OC)c(S(=O)(=O)N3CCOCC3)c2)c1`, with “inactive”.
In the case of `CCOc1ccc(C(=O)NCC(c2ccc(Cl)cc2)N2CCCCC2)cc1` (centres undefined), the Potency was 14.1 µM (active).
On to `CC(C)c1ccccc1NC(=O)CN1C(=O)c2cccc3cccc1c23`, for which the Potency result was “inactive”.
Then `O=c1c(O)c(-c2cccs2)oc2ccccc12`, with “inactive”; and `COc1ccc(NC(=O)Cc2nnc(SCC(=O)NC3=NCCS3)n2C)cc1`, with “inactive”; and `COc1ccccc1[C@@H]1C(c2ccccc2)=NN(c2ccc(Br)cc2)[C@H]1C(=O)N1CCOC1=O`, with “inactive”.
For the compound `Cc1cccc(N2CC(c3nc4ccccc4n3C)CC2=O)c1C` (centres undefined), the Potency entry is “inactive”.
As for `COc1ccccc1Nc1nc2cc(C)ccc2cc1C#N`, the Potency entry was “inactive”.
Regarding `COc1ccc(Nc2c3c(nc4ccccc24)CCC3)cc1Cl`, the Potency is 28.2 µM (active).
The result for `COCCNc1oc(/C=C/c2ccccc2)nc1C#N` reads “inactive”.
Consider `CCOc1cccc(C2c3c(-c4cc(C)ccc4O)n[nH]c3C(=O)N2Cc2ccco2)c1` (centres undefined), for which the Potency was 39.8 µM (active).
Consider `CC1CCN(c2ccc3c(c2)S(=O)(=O)c2cccc(C(=O)O)c2C3=O)CC1`, for which the Potency result is “inactive”.
The result for `CCOC(=O)C(C)(C)N(Cc1cccc(C)c1)S(=O)(=O)c1ccc(Cl)c([N+](=O)[O-])c1` reads 39.8 µM (active); that for `Cc1ccc(OCCn2cnc3ccccc3c2=O)c([N+](=O)[O-])c1`, “inactive”.
Regarding `COC(=O)C1=CN(Cc2ccc(OC)c(OC)c2)C=C(C(=O)OC)C1c1cccs1`, the Potency entry is “inactive”.
With `O=C(O)CN1C(=O)C2C3CCC(C3)C2C1=O` (centres undefined), the Potency result was “inactive”.
Turning to `COc1cc(OC)cc(C(=O)NC(C(=O)NCCc2ccccn2)C(C)C)c1` (centres undefined), the Potency result is “inactive”.
On to `CN(C)CCCN1C(=O)c2cccc3c([N+](=O)[O-])ccc(c23)C1=O`, for which the Potency result is “inactive”.
Regarding `O=C(OCC(=O)N1CCC(Cc2ccccc2)CC1)c1ccccc1F`, the Potency entry is “inactive”.
With `O=C(Nc1ccc(S(=O)(=O)Nc2ccccn2)cc1)c1cccc(Cl)c1`, the Potency entry is “inactive”.
The result for `Cc1ccc(-c2ccc(S(=O)(=O)N3CC(C)OC(C)C3)cc2)cc1` (centres undefined) reads “inactive”.
In the case of `O=C(Nc1ccccc1F)C(=Cc1sc(N2CCOCC2)nc1-c1ccccc1)C(=O)Nc1ccccc1F`, the Potency entry was “inactive”.
The result for `CN(C)c1ccc(C=Cc2cnccn2)cc1` reads “inactive”.
As to `CC1(Cc2ccccc2Cl)C(=O)Nc2cc(-c3ccccc3Cl)ccc21` (centres undefined), the Potency is 39.8 µM (active).
As to `Cc1c(CN2CCCC(C(=O)Nc3cccc(-n4cccn4)c3)C2)cnn1C` (centres undefined), the Potency entry was “inactive”.
The result for `Cc1ccc2nc3c(cc(C(=O)NCCc4ccccc4)c(=N)n3CC3CCCO3)c(=O)n2c1` (centres undefined) reads “inactive”.
As to `CCCNC(=O)c1cnn2c(C(F)F)cc(-c3ccccc3)nc12`, the Potency entry was “inactive”.
Then `CC(C)CC(N)c1csc(NC(=O)Nc2ccccc2Cc2ccccc2)n1` (centres undefined), with 22.4 µM (active); and `Cc1ccc(S(=O)(=O)Nc2cccc(N(C)S(C)(=O)=O)c2)cc1[N+](=O)[O-]`, with “inactive”.
Then `CCN(CC)c1ccc2c(C)c(CO)c(=O)oc2c1`, with “inactive”; and `COc1cnc(-c2ccccc2)nc1Oc1ccc(Cl)cc1C`, with “inactive”; and `O=C(Cn1nnc(-c2ccccc2)n1)NCC(=O)Nc1ccc(F)c(F)c1F`, with “inactive”.
As to `COc1cccc(/C=C/c2nc(C#N)c(NCC(C)C)o2)c1`, the Potency result was “inactive”.
The result for `CC(C(=O)NC1CCCCC1)N(Cc1ccc(F)cc1)C(=O)c1snc(C(N)=O)c1N` (centres undefined) reads “inactive”; that for `CC(C)(C)NC(=O)C(c1ccc(-c2ccccc2)cc1)N(C[C@H]1CC[C@@H]([C@@H]2CC[C@H](CO)O2)O1)C(=O)c1cccc(Cl)c1` (some centres undefined), 31.6 µM (active); that for `CN=c1sc2c(n1C)C(=O)c1ccccc1C2=O`, 39.8 µM (active).
`Cc1cc(C)n(CCC(=O)Nc2cccc(F)c2)n1`: the Potency result is “inactive”.
Regarding `COc1ccc(C(=O)c2sc3nc4c(c(C(F)(F)F)c3c2N)CN(C(C)=O)CC4)cc1OC`, the Potency result is “inactive”.
For `COc1ccccc1-c1cc(C(F)(F)F)nc(S(=O)(=O)CCCC(=O)NCc2ccc(F)cc2)n1`, the Potency was 26.7 µM (active).
Consider `Cc1ccc(/C=C2\Oc3c(ccc(O)c3CN3CCN(C)CC3)C2=O)cc1`, for which the Potency entry is “inactive”.
With `CCCn1c(/C=N/Nc2nc3ccccc3[nH]2)nc2ccccc21`, the Potency is 35.5 µM (active).
Regarding `O=c1c2ccccc2nc(/C=C/c2ccc(O)cc2)n1CCc1ccccc1`, the Potency result is “inactive”.
